Laboratory results: PubChem BioAssay AID936 (University of Pittsburgh Molecular Library Screening Center, 2007)

test: H2O2 production by redox-active compounds – biochemical, 1 mM DTT, artefact control for Plk1 PBD inhibitor project, dose response (AID 936); settings: Redox cycling H2O2 generation, cell-free; call rule not given here

EC50, inactive:
O=C1C(C2=C(O)c3ccccc3C2=O)=Nc2ccccc21 > 50 µM
CCC(Sc1nc2n[nH]c(C)c2c(=N)n1-c1cccc(Cl)c1)C(=O)NCCOC (stereo not drawn) > 50 µM
O=C(O)COc1ccc(Br)cc1/C=N/O > 50 µM
